The source of these data is PMC13494018.

Unmarked numbers belong to inactive results. How the calls were made is not given here.

B1: design_601_c3fd07b4-2f34-4ad8-bd4e-2749faf628eb_2221_dldesign_0_cycle1_af2pred (protein)
chain: GAAEEAKKALKEAKERIEKVATPETKEFHEKLKEEMEKKVKELMAGDPVEGAKAAAKAAAAYAQEAYEASAEARAKEIIKK
B2: design_602_0a1f3d3d-7d26-454b-9b34-ebe8ef9bc7d4_227_dldesign_0_cycle1_af2pred (protein)
chain: GAAAKAEAAKLAHESNEAKAEAVAHPEKAAEEAKKIKERLKELEKKAKEAPAEVAKYYAKAAKIAKKNLEEAKKVAEEAKA
B3: design_601_c3fd07b4-2f34-4ad8-bd4e-2749faf628eb_1838_dldesign_0_cycle1_af2pred (protein)
chain: SMAEEILKEFLELAKVMAEDPEKGAKLFAEKVKELDPSIYPFAEAAAKKAAEEGAPLEELERAARAFANVVTT
B4: design_602_0a1f3d3d-7d26-454b-9b34-ebe8ef9bc7d4_194_dldesign_0_cycle1_af2pred (protein)
chain: AVEAAIEALEELAKKAPPELAEYLKRTAEAAKKAGEKVLRYAVRAAAYATIALEGSPEVAAEAIKKAKEQAEKAEKIAKE
B5: design_601_c3fd07b4-2f34-4ad8-bd4e-2749faf628eb_1497_dldesign_0_cycle1_af2pred (protein)
chain: SMEEEEQRRRAIEELKRLMELADKSPSEIAKATREAVAATPLYAERIRKVGTAMMFNPEEGKKLAEEAIKELE
B6: design_601_c3fd07b4-2f34-4ad8-bd4e-2749faf628eb_2283_dldesign_0_cycle1_af2pred (protein)
chain: AAAEDEAKRALAKKKAEEAKKLAKEAVEGNAEKAEKAAKELEKILKELRALGKAASPAAKAALTAAAHTAAEAYAEAYSAAVVKKEKE
B7: design_601_c3fd07b4-2f34-4ad8-bd4e-2749faf628eb_2299_dldesign_0_cycle1_af2pred (protein)
chain: MEAKEKAEKAIKRAKEIGEKLIKKVAFNPEAAEKVKKLTEEAIEAIKKDPEEGIKKGAEILQKAREYAAEVLAKN
B8: design_601_c3fd07b4-2f34-4ad8-bd4e-2749faf628eb_1863_dldesign_0_cycle1_af2pred (protein)
chain: SEYEKELAKAEAFVKEALKKSKEEFIAETKKLFEEGSPVYQSALMRALTKAAKEYKDDPEKQKKALDARDTIVD
B9: design_601_c3fd07b4-2f34-4ad8-bd4e-2749faf628eb_2023_dldesign_0_cycle1_af2pred (protein)
chain: MREEIIKAIKEAVKELKKLGKLAKEAKKKNPEIGKEAEKDAKKLQKELFEALSSENAVEKLKEVKEKTKKKIEEIKKKVEE
B10: design_602_0a1f3d3d-7d26-454b-9b34-ebe8ef9bc7d4_95_dldesign_0_cycle1_af2pred (protein)
chain: MEELAKKAEEVVEESGEALAKAPREKWPEISELRHESLRALREAGENPETREEHLKEGEKYLEEAKKLAEKGAKE
B11: design_601_c3fd07b4-2f34-4ad8-bd4e-2749faf628eb_2458_dldesign_0_cycle1_af2pred (protein)
chain: MEKAKEEALKLIKELLEATKLPKGKASQIALELAAEADWLAKKSSPEAAELFNALAEAARAVVKDKEKGKELAKKVKEKVEK
B12: design_601_c3fd07b4-2f34-4ad8-bd4e-2749faf628eb_2200_dldesign_0_cycle1_af2pred (protein)
chain: SSEYSKKLAEDLKTFVKNIRDIAKESGDPAVVEQAKAVMAAFVTSEEAGVAAAKKLEAYTKETTNPALAAKAATAYDALKNIADG
B13: design_602_0a1f3d3d-7d26-454b-9b34-ebe8ef9bc7d4_127_dldesign_0_cycle1_af2pred (protein)
chain: AEEERRKALAKKRAERAKALAVEAKKEGNEEAAKYYEKAAELYAKAAEAPPEERGKLVDEAVEYYGEGELEKIKFK
B14: design_601_c3fd07b4-2f34-4ad8-bd4e-2749faf628eb_2331_dldesign_0_cycle1_af2pred (protein)
chain: HMEEEAYKAKVEKAKAAMKEAADKLVSDPEAAKKQITQIAKDTAKELIATGTPAGKAAAQDALAEATAAKTELDKKAK
B15: design_602_0a1f3d3d-7d26-454b-9b34-ebe8ef9bc7d4_204_dldesign_0_cycle1_af2pred (protein)
chain: SEEEKKKELLEKTEENKKYLEELRKKYEADPSYKVEAATAEAGVKAAEEAKGENFEEAAEKAQKAYNTFKRMEEAEEEAKKRA
B16: design_601_c3fd07b4-2f34-4ad8-bd4e-2749faf628eb_1953_dldesign_0_cycle1_af2pred (protein)
chain: AVAAKAQAALDRTAALREKHPEAKEYLDKAEEEAKKALADPANAAEYLKKAANYLQEAYQEASEYEFKKK
B17: design_602_0a1f3d3d-7d26-454b-9b34-ebe8ef9bc7d4_149_dldesign_0_cycle1_af2pred (protein)
chain: VVEKALKEMEKYIEKAKEEAIKINPKAKEYIEKRAKRIREEAKKGAEEAKKLYKEDPEKGKEKAKEALKKTKGLAESLIEHAKFSAK
B18: design_602_0a1f3d3d-7d26-454b-9b34-ebe8ef9bc7d4_19_dldesign_0_cycle1_af2pred (protein)
chain: MEEEEELKKKKEELLKLKKKLEEAYDIAAELAAKNPEYLDEVLEKYREGLRYLKLGGENPENYEEYYEKAKEKLKEIEEIAKKLK
B19: design_601_c3fd07b4-2f34-4ad8-bd4e-2749faf628eb_1955_dldesign_0_cycle1_af2pred (protein)
chain: MEQEKKDEELLKKVKELGKEATEKSLEDPEKAKEYRKKLIEEAKKAAAEASPEYAKKIAEEAQKAQEEITEAQVEGEKKKK

For the assay, the target named is VTCN1, Q7Z7D3.
VTCN1, Q7Z7D3, sequence (Q7Z7D3 whole entry): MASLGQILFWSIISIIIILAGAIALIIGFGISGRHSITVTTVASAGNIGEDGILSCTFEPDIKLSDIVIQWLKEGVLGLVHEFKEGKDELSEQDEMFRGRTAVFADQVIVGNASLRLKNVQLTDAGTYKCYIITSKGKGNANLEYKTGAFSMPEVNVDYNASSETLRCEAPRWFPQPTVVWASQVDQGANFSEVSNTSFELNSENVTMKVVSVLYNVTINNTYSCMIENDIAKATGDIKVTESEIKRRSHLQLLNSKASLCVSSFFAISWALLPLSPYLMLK
For B1, the “binding in a display sort” value is “not found”.

As to B2, the “binding in a display sort” value was “not found”.

Take B3: the “binding in a display sort” value is “not found”.

Take B4: the “binding in a display sort” value is “not found”.

Consider B5, for which the “binding in a display sort” value is “binds (active)”.

Regarding B6, the “binding in a display sort” value is “not found”.

Consider B7, for which the “binding in a display sort” value is “not found”.

As to B8, the “binding in a display sort” value is “not found”.

As for B9, the “binding in a display sort” value is “not found”.

In the case of B10, the “binding in a display sort” value was “not found”.

With B11, the “binding in a display sort” value was “not found”.

For the molecule B12, the “binding in a display sort” value was “not found”.

Regarding B13, the “binding in a display sort” value is “not found”.

As for B14, the “binding in a display sort” value is “not found”.

With B15, the “binding in a display sort” value was “not found”.

For the molecule B16, the “binding in a display sort” value was “not found”.

For the molecule B17, the “binding in a display sort” value was “not found”.

On to B18, for which the “binding in a display sort” value is “not found”.

B19: the “binding in a display sort” value is “not found”.
